Measured values reported in PubChem BioAssay (NCATS).
Values joined by “and” are separate entries in the source; they are usually repeats but may differ in a detail not shown here. Equal entries are not always repeated. Records with an inconclusive call do not appear. Active and inactive are the calls of the source. Calls follow the shape of the dose curve; as a rule, active = well fitted inhibition curve with a large enough effect; inconclusive = small, poorly fitted or top-dose-only effect; inactive = flat fitted curve, though single readings scatter.

Columns and labels:
HB3 = assay: qHTS profiling for inhibitors of Plasmodium falciparum proliferation (AID 504749); conditions: P. falciparum in erythrocytes, SYBR Green DNA, 72 h; series mostly up to 28.7 µM
Outline: (§1)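 SYBR Green fluorescence (ex 485 nm, em 535 nm) reports parasite DNA after 72 h compound exposure of infected red cells at 0.3% parasitemia, 2.5% hematocrit; signal normalized to 0.29 uM artemisinin and vehicle wells.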

ICS = assay: as above; conditions: P. falciparum in erythrocytes, SYBR Green DNA, 72 h; series mostly up to 28.7 µM
Outline: as §1

JCK = assay: as above; conditions: P. falciparum in erythrocytes, SYBR Green DNA, 72 h; series mostly up to 28.7 µM
Outline: as §1

N140 = assay: as above; conditions: P. falciparum in erythrocytes, SYBR Green DNA, 72 h; series mostly up to 28.7 µM
Outline: as §1

P93_24 = assay: as above; conditions: P. falciparum in erythrocytes, SYBR Green DNA, 72 h; series mostly up to 28.7 µM
Outline: as §1

P94_40 = assay: as above; conditions: P. falciparum in erythrocytes, SYBR Green DNA, 72 h; series mostly up to 28.7 µM
Outline: as §1

PAD = assay: as above; conditions: P. falciparum in erythrocytes, SYBR Green DNA, 72 h; series mostly up to 28.7 µM
Outline: as §1

PC15 = assay: as above; conditions: P. falciparum in erythrocytes, SYBR Green DNA, 72 h; series mostly up to 28.7 µM
Outline: as §1

PC26 = assay: as above; conditions: P. falciparum in erythrocytes, SYBR Green DNA, 72 h; series mostly up to 28.7 µM
Outline: as §1

PC49 = assay: as above; conditions: P. falciparum in erythrocytes, SYBR Green DNA, 72 h; series mostly up to 28.7 µM
Outline: as §1

TAB109 = assay: as above; conditions: P. falciparum in erythrocytes, SYBR Green DNA, 72 h; series mostly up to 28.7 µM
Outline: as §1

TAB113 = assay: as above; conditions: P. falciparum in erythrocytes, SYBR Green DNA, 72 h; series mostly up to 28.7 µM
Outline: as §1

TAB165 = assay: as above; conditions: P. falciparum in erythrocytes, SYBR Green DNA, 72 h; series mostly up to 28.7 µM
Outline: as §1

CRL-7250 = normal cell line; assay: Cytotoxic Profiling of Annotated Libraries Using Quantitative High-Throughput Screening (AID 1296008); conditions: Five cell lines viability, CellTiter-Glo ATP luminescence, 48-72 h; max response: stronger effect = lower value; as to max response: % is scaled to controls: 0 for no effect and ±100 for the full control effect
Outline: (§2)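 Cells exposed to compounds for 48 or 72 hr at 37 degrees Celsius. Viability read as ATP-coupled luminescence with CellTiter-Glo after 10 min at room temperature.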

HEK293 = assay: as above; conditions: Five cell lines viability, CellTiter-Glo ATP luminescence, 48-72 h; max response: stronger effect = lower value
Outline: as §2

HaCat = assay: as above; conditions: Five cell lines viability, CellTiter-Glo ATP luminescence, 48-72 h; max response: stronger effect = lower value
Outline: as §2

KB-3-1 = assay: as above; conditions: Five cell lines viability, CellTiter-Glo ATP luminescence, 48-72 h; max response: stronger effect = lower value
Outline: as §2

NIH3T3 = assay: as above; conditions: Five cell lines viability, CellTiter-Glo ATP luminescence, 48-72 h; max response: stronger effect = lower value
Outline: as §2

SC27B = assay: qHTS profiling for inhibitors of Plasmodium falciparum proliferation (AID 504749); conditions: P. falciparum in erythrocytes, SYBR Green DNA, 72 h; series mostly up to 28.7 µM
Outline: as §1

W2 = assay: as above; conditions: P. falciparum in erythrocytes, SYBR Green DNA, 72 h; series mostly up to 28.7 µM
Outline: as §1
Also: nearly all actives have a fitted effect of over 60% in size.
Potency is read from the fitted curve at half-maximal effect.

COCc1c(C(C)C)nc(C(C)C)c(/C=C/[C@@H](O)C[C@@H](O)CC(=O)O)c1-c1ccc(F)cc1
active: Potency (CRL-7250) 0.0596 µM | Potency (HEK293) 531 nM | Potency (HaCat) 0.841 µM | Potency (KB-3-1) 1.84 µM | Potency (NIH3T3) 2.37 µM
inactive: Potency (HB3) | Potency (ICS) | Potency (JCK) | Potency (N140) | Potency (P93_24) | Potency (P94_40) | Potency (PAD) | Potency (PC15) | Potency (PC26) | Potency (PC49) | Potency (TAB109) | Potency (TAB113) | Potency (TAB165)

COc1cc(OC)cc(OC)c1
inactive: Potency (HB3) | Potency (ICS) | Potency (JCK) | Potency (N140) | Potency (P93_24) | Potency (P94_40) | Potency (PAD) | Potency (PC15) | Potency (PC26) | Potency (PC49) | Potency (SC27B) | Potency (TAB109) | Potency (TAB113) | Potency (TAB165) | Potency (W2) | max response (CRL-7250) -8.4% | max response (HEK293) 0.846% | max response (HaCat) 4.71% | max response (KB-3-1) -2.29% | max response (NIH3T3) -4.81%

C[C@]12CCC(=O)C=C1CC[C@H]1[C@@H]3CC[C@](O)(C(=O)CO)[C@@]3(C)C[C@H](O)[C@@]12F
inactive: Potency (HB3) | Potency (ICS) | Potency (JCK) | Potency (N140) | Potency (P93_24) | Potency (P94_40) | Potency (PAD) | Potency (PC15) | Potency (PC26) | Potency (PC49) | Potency (SC27B) | Potency (TAB109) | Potency (TAB165) | Potency (W2) | max response (CRL-7250) -14.8% | max response (HEK293) -5.58% | max response (HaCat) -3.35% | max response (KB-3-1) 18.3% and -1.2% | outcome (NIH3T3)

CCC(C(=O)OCCN(CC)CC)c1ccccc1 (stereo not drawn)
inactive: Potency (HB3) | Potency (ICS) | Potency (JCK) | Potency (N140) | Potency (P93_24) | Potency (P94_40) | Potency (PAD) | Potency (PC15) | Potency (PC26) | Potency (PC49) | Potency (SC27B) | Potency (TAB109) | Potency (TAB113) | Potency (TAB165) | outcome (CRL-7250) | max response (HEK293) 3.62% | outcome (HaCat) | max response (KB-3-1) -12.7% | max response (NIH3T3) -17.3%
active: Potency (W2) 15.1 µM

Cc1ccccc1C(=O)Nc1ccc(C(=O)N2CCCC(N(C)C)c3ccccc32)cc1 (stereo not drawn)
active: Potency (CRL-7250) 23.7 µM | Potency (HEK293) 3.35 µM and 5.8 µM | Potency (KB-3-1) 7.31 µM | Potency (NIH3T3) 9.44 µM

Cc1c(C(C)C)c(=O)n(-c2ccccc2)n1C
inactive: Potency (HB3) | Potency (ICS) | Potency (JCK) | Potency (N140) | Potency (P93_24) | Potency (P94_40) | Potency (PAD) | Potency (PC15) | Potency (PC26) | Potency (PC49) | Potency (SC27B) | Potency (TAB109) | Potency (TAB113) | Potency (TAB165) | Potency (W2) | max response (CRL-7250) 0.671% | outcome (HEK293) | outcome (HaCat) | max response (KB-3-1) -0.49% | max response (NIH3T3) 0.732%

CC(C)COC(=O)c1ccc(N)cc1
inactive: Potency (HB3) | Potency (ICS) | Potency (N140) | Potency (P93_24) | Potency (PAD) | Potency (PC15) | Potency (PC26) | Potency (PC49) | Potency (SC27B) | Potency (TAB113) | Potency (TAB165) | Potency (W2) | max response (CRL-7250) 2.7% | max response (HEK293) -1.38% | outcome (HaCat) | max response (KB-3-1) 12.1% | max response (NIH3T3) 3.91%

CN1CCC[C@@H]1c1cccnc1
inactive: Potency (HB3) | Potency (ICS) | Potency (JCK) | Potency (N140) | Potency (P93_24) | Potency (P94_40) | Potency (PAD) | Potency (PC15) | Potency (PC26) | Potency (PC49) | Potency (SC27B) | Potency (TAB109) | Potency (TAB113) | Potency (TAB165) | Potency (W2) | max response (CRL-7250) -7.79% | max response (HEK293) -4.75% | outcome (HaCat) | max response (KB-3-1) -0.673% | max response (NIH3T3) 0.585%

Cc1cc(=O)n(-c2ccccc2)n1C
inactive: Potency (HB3) | Potency (ICS) | Potency (JCK) | Potency (N140) | Potency (P93_24) | Potency (P94_40) | Potency (PAD) | Potency (PC15) | Potency (PC26) | Potency (PC49) | Potency (SC27B) | Potency (TAB109) | Potency (TAB113) | Potency (TAB165) | Potency (W2) | max response (CRL-7250) 2.86% | max response (HEK293) -47.4% | max response (HaCat) -15.6% | max response (KB-3-1) 3.76% | max response (NIH3T3) -41.4%
